Results reported in the supplement of paper PMC10077471.
In all, about 1,900 compounds were measured (“excess over highest single agent (ExcessHSA) synergy score, 6x6 matrix”: median about -83, lowest 2% from about -370 on). Only a selection was taken, and the lowest values are over-represented in it overall.

These compounds were tested on NCI-H446 (assay: excess over highest single agent (ExcessHSA) synergy score, 6x6 matrix; higher = less synergy (more negative = stronger synergy)). Conditions: 72 h; CellTiter-Glo viability.

| SMILES | excess over highest single agent |
| --- | --- |
| Cc1cc(Nc2nc(N[C@@H](C)c3ncc(F)cn3)ncc2Cl)[nH]n1 + Cc1sc2c(c1C)C(c1ccc(Cl)cc1)=N[C@@H](CC(=O)OC(C)(C)C)c1nnc(C)n1-2 [NCGC00250412-19] | -46 |
| CNC(=O)c1ccc(-c2cnc3ncc(Cc4ccc5ncccc5c4)n3n2)cc1F + Cc1sc2c(c1C)C(c1ccc(Cl)cc1)=N[C@@H](CC(=O)OC(C)(C)C)c1nnc(C)n1-2 [NCGC00250412-19] | 48.7 |
| Cc1cn2cc(C(=O)N(C)CCO)cc(N[C@@H]3CCOc4cccc(C)c43)c2n1 + Cc1sc2c(c1C)C(c1ccc(Cl)cc1)=N[C@@H](CC(=O)OC(C)(C)C)c1nnc(C)n1-2 [NCGC00250412-19] | 64.1 |
| Nc1ncnc2c1c(-c1cccc(OCc3ccccc3)c1)cn2C1CC(CN2CCC2)C1 (centres undefined) + Cc1sc2c(c1C)C(c1ccc(Cl)cc1)=N[C@@H](CC(=O)OC(C)(C)C)c1nnc(C)n1-2 [NCGC00250412-19] | -56.6 |
| CNC(=O)N1N=C(c2ccc(N)cc2)c2cc3c(cc2CC1C)OCO3 (centres undefined) + Cc1sc2c(c1C)C(c1ccc(Cl)cc1)=N[C@@H](CC(=O)OC(C)(C)C)c1nnc(C)n1-2 [NCGC00250412-19] | -19.1 |
| Cc1cnc(CNC(=O)c2c(=O)c3ccc(N4CCCN(C)CC4)nc3n3c2sc2ccccc23)cn1 + Cc1sc2c(c1C)C(c1ccc(Cl)cc1)=N[C@@H](CC(=O)OC(C)(C)C)c1nnc(C)n1-2 [NCGC00250412-19] | -259 |
| C[C@@H]1[C@@H](C(=O)C[C@H]2O[C@@H]3O[C@]4(C)CC[C@@H]5[C@H](C)CC[C@@H]([C@H]2C)[C@@]35OO4)O[C@@H]2O[C@]3(C)CC[C@H]4[C@H](C)CC[C@@H]1[C@@]24OO3 + Cc1sc2c(c1C)C(c1ccc(Cl)cc1)=N[C@@H](CC(=O)OC(C)(C)C)c1nnc(C)n1-2 [NCGC00250412-19] | -355 |
| N#Cc1c(N(CC(=O)O)CC(=O)O)sc(C(=O)O)c1CC(=O)O + Cc1sc2c(c1C)C(c1ccc(Cl)cc1)=N[C@@H](CC(=O)OC(C)(C)C)c1nnc(C)n1-2 [NCGC00250412-19] | -47.5 |
| Oc1cccc(-c2nc(N3CCOCC3)c3oc4ncccc4c3n2)c1 + Cc1sc2c(c1C)C(c1ccc(Cl)cc1)=N[C@@H](CC(=O)OC(C)(C)C)c1nnc(C)n1-2 [NCGC00250412-19] | -410 |
| c1cncc(CN2CCC(n3ncc4c(N5CCOCC5)nc(-c5ccc6[nH]ccc6c5)nc43)CC2)c1 + Cc1sc2c(c1C)C(c1ccc(Cl)cc1)=N[C@@H](CC(=O)OC(C)(C)C)c1nnc(C)n1-2 [NCGC00250412-19] | -140 |
| Nc1ccc(C(=O)Nc2cccc(-c3nc(N4CCOCC4)c4oc5ncccc5c4n3)c2)cn1 + Cc1sc2c(c1C)C(c1ccc(Cl)cc1)=N[C@@H](CC(=O)OC(C)(C)C)c1nnc(C)n1-2 [NCGC00250412-19] | 98.4 |
| C#CCN(C)CC1=Cc2ccccc2Oc2ccccc21 + Cc1sc2c(c1C)C(c1ccc(Cl)cc1)=N[C@@H](CC(=O)OC(C)(C)C)c1nnc(C)n1-2 [NCGC00250412-19] | -204 |
| OC[C@H]1OC(O)C[C@@H](O)[C@@H]1O (some centres undefined) + Cc1sc2c(c1C)C(c1ccc(Cl)cc1)=N[C@@H](CC(=O)OC(C)(C)C)c1nnc(C)n1-2 [NCGC00250412-19] | -201 |
| Cc1ccccn1.N.[Cl-].[Cl-].[Pt+2] + Cc1sc2c(c1C)C(c1ccc(Cl)cc1)=N[C@@H](CC(=O)OC(C)(C)C)c1nnc(C)n1-2 [NCGC00250412-19] | 123 |
| C[C@H]1[C@@H](O)O[C@@H]2O[C@@]3(C)CC[C@H]4[C@H](C)CC[C@@H]1[C@@]24OO3 + Cc1sc2c(c1C)C(c1ccc(Cl)cc1)=N[C@@H](CC(=O)OC(C)(C)C)c1nnc(C)n1-2 [NCGC00250412-19] | -199 |
| O=C(CCCCCCC(=O)Nc1cccnc1)NO + Cc1sc2c(c1C)C(c1ccc(Cl)cc1)=N[C@@H](CC(=O)OC(C)(C)C)c1nnc(C)n1-2 [NCGC00250412-19] | -276 |
| CC(C)Oc1cc(Nc2nc(N[C@@H](C)c3ccc(F)cn3)ncc2Cl)n[nH]1 + Cc1sc2c(c1C)C(c1ccc(Cl)cc1)=N[C@@H](CC(=O)OC(C)(C)C)c1nnc(C)n1-2 [NCGC00250412-19] | -396 |
| O=C(O)C(=O)Nc1cccc(-c2nnn[nH]2)c1 + Cc1sc2c(c1C)C(c1ccc(Cl)cc1)=N[C@@H](CC(=O)OC(C)(C)C)c1nnc(C)n1-2 [NCGC00250412-19] | 42.8 |
| Cc1cc(Nc2nc(N[C@@H](C)c3ccc(F)cc3)c(C#N)cc2F)n[nH]1 + Cc1sc2c(c1C)C(c1ccc(Cl)cc1)=N[C@@H](CC(=O)OC(C)(C)C)c1nnc(C)n1-2 [NCGC00250412-19] | -209 |
| C=CCON=C(C[C@H]1O[C@@H]2O[C@]3(C)CC[C@@H]4[C@H](C)CC[C@@H]([C@H]1C)[C@@]24OO3)[C@H]1O[C@@H]2O[C@]3(C)CC[C@H]4[C@H](C)CC[C@@H]([C@@H]1C)[C@@]24OO3 + Cc1sc2c(c1C)C(c1ccc(Cl)cc1)=N[C@@H](CC(=O)OC(C)(C)C)c1nnc(C)n1-2 [NCGC00250412-19] | -427 |
| CN1c2cc(O)c(N=NC(N)=O)cc2CC1S(=O)(=O)O (centres undefined) + Cc1sc2c(c1C)C(c1ccc(Cl)cc1)=N[C@@H](CC(=O)OC(C)(C)C)c1nnc(C)n1-2 [NCGC00250412-19] | -280 |
| Cc1ccc(C(=O)Nc2cccc(C(F)(F)F)c2)cc1-c1ccc2nc(NCCN3CCOCC3)ncc2c1 + Cc1sc2c(c1C)C(c1ccc(Cl)cc1)=N[C@@H](CC(=O)OC(C)(C)C)c1nnc(C)n1-2 [NCGC00250412-19] | -140 |
| CCOC(=O)C1=C(O)C(=O)N(Cc2ccccc2)C1 + Cc1sc2c(c1C)C(c1ccc(Cl)cc1)=N[C@@H](CC(=O)OC(C)(C)C)c1nnc(C)n1-2 [NCGC00250412-19] | -90.7 |
| Cn1cnc(=N)c2[nH]cnc21 + Cc1sc2c(c1C)C(c1ccc(Cl)cc1)=N[C@@H](CC(=O)OC(C)(C)C)c1nnc(C)n1-2 [NCGC00250412-19] | -164 |
